ChEMBL document CHEMBL2218924, “A broad activity screen in support of a chemogenomic map for kinase signalling research and drug discovery” (Biochem J, 2013)

Assays:
[1] = target: Death-associated protein kinase 1 (Homo sapiens) (UniProt P53355); details: at 10 µM
[2] = target: Death-associated protein kinase 2 (Homo sapiens) (UniProt Q9UIK4); details: at 1 µM
[3] = target: Death-associated protein kinase 2 (Homo sapiens) (UniProt Q9UIK4); details: at 10 µM
[4] = target: T1, Serine/threonine-protein kinase DCLK2 (Homo sapiens) (UniProt Q8N568); details: at 1 µM
T1 sequence (whole entry): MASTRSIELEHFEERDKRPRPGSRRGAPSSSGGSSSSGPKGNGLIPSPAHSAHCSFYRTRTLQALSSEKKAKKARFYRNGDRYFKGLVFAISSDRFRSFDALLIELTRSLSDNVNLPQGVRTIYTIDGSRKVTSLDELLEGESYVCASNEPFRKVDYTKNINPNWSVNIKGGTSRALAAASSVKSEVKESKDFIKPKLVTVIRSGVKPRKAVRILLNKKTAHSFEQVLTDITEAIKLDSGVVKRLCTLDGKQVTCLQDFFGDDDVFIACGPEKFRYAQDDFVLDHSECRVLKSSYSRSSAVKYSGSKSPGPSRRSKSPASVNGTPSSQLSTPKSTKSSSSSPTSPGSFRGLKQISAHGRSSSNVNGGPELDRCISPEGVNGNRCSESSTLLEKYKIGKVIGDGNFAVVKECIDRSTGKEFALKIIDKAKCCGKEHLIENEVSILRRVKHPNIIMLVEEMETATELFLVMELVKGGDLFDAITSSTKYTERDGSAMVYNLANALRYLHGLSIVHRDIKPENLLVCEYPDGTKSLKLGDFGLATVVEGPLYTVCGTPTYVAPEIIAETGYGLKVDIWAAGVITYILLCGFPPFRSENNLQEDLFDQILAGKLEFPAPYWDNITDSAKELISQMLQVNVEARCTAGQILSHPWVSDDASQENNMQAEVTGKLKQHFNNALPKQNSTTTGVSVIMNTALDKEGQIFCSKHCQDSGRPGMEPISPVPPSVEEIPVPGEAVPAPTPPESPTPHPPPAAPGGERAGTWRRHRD

[5] = target: T1, Serine/threonine-protein kinase DCLK2 (Homo sapiens); details: at 10 µM
[6] = target: T2, Discoidin domain-containing receptor 2 (Homo sapiens) (UniProt Q16832); details: at 10 µM
T2 sequence (whole entry): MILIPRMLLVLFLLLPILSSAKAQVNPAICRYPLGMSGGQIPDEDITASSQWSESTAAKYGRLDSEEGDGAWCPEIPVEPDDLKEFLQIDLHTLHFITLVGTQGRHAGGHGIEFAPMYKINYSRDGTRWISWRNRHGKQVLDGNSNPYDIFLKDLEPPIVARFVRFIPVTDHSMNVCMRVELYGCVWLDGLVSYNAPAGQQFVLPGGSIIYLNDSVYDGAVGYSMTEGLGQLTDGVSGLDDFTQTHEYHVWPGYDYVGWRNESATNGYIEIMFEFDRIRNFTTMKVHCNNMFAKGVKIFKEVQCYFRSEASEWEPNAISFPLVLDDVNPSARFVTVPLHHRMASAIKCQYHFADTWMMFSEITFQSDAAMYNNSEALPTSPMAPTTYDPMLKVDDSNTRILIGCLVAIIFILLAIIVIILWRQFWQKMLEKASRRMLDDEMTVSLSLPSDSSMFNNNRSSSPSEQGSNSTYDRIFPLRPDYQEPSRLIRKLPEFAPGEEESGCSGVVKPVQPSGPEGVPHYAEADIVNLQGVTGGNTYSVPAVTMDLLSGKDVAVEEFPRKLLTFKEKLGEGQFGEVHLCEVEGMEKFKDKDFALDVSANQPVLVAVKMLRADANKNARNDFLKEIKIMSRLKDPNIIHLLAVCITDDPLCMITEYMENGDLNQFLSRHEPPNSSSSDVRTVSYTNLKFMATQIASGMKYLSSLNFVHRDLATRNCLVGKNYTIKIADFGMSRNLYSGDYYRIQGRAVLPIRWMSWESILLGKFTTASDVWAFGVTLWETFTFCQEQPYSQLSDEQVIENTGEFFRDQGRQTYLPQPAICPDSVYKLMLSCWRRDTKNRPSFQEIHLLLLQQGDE

[7] = target: T3, Serine/threonine-protein kinase 17A (Homo sapiens) (UniProt Q9UEE5); details: at 1 µM
T3 sequence (whole entry): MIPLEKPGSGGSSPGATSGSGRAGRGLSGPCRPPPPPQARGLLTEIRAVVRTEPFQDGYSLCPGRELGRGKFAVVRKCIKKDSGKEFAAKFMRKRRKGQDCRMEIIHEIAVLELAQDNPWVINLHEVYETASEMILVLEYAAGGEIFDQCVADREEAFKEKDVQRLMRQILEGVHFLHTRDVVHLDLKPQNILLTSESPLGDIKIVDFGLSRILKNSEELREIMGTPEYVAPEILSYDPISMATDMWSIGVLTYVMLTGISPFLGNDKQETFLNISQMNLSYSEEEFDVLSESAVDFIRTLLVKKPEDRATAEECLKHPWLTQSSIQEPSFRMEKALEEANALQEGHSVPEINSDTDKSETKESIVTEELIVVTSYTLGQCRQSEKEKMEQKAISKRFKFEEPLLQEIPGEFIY

[8] = target: T3, Serine/threonine-protein kinase 17A (Homo sapiens); details: at 10 µM
[9] = target: T4, Ephrin type-A receptor 1 (Homo sapiens) (UniProt P21709); details: at 1 µM
T4 sequence (whole entry): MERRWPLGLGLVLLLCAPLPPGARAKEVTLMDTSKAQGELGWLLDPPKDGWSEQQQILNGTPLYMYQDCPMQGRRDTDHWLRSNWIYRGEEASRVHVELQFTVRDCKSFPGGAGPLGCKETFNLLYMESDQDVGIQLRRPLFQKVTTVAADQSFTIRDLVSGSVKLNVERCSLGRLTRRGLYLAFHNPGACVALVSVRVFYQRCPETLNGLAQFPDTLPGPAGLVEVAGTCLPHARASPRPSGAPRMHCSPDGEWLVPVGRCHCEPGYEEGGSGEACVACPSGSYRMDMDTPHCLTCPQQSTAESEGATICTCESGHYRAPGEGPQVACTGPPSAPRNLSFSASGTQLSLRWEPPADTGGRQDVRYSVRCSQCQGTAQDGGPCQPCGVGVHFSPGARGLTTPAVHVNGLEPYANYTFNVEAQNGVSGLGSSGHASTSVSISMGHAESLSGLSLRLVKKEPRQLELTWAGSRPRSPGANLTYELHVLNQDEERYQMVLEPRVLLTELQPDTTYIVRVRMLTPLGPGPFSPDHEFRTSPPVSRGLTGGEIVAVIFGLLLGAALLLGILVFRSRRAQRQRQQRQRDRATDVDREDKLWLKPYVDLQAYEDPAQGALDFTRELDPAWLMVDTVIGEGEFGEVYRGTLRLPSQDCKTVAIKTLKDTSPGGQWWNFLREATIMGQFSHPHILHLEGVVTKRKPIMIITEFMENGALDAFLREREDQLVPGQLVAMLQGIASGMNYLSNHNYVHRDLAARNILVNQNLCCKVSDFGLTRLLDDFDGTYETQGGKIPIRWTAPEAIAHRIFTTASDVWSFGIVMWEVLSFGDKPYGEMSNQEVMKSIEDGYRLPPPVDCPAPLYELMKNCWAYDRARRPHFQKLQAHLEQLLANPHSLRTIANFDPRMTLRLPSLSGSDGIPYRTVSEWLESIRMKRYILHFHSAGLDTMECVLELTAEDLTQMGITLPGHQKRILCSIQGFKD

[10] = target: T4, Ephrin type-A receptor 1 (Homo sapiens); details: at 10 µM
[11] = target: Ephrin type-A receptor 2 (Homo sapiens) (UniProt P29317); details: at 1 µM
Ephrin type-A receptor 2 (Homo sapiens), sequence (P29317 whole entry): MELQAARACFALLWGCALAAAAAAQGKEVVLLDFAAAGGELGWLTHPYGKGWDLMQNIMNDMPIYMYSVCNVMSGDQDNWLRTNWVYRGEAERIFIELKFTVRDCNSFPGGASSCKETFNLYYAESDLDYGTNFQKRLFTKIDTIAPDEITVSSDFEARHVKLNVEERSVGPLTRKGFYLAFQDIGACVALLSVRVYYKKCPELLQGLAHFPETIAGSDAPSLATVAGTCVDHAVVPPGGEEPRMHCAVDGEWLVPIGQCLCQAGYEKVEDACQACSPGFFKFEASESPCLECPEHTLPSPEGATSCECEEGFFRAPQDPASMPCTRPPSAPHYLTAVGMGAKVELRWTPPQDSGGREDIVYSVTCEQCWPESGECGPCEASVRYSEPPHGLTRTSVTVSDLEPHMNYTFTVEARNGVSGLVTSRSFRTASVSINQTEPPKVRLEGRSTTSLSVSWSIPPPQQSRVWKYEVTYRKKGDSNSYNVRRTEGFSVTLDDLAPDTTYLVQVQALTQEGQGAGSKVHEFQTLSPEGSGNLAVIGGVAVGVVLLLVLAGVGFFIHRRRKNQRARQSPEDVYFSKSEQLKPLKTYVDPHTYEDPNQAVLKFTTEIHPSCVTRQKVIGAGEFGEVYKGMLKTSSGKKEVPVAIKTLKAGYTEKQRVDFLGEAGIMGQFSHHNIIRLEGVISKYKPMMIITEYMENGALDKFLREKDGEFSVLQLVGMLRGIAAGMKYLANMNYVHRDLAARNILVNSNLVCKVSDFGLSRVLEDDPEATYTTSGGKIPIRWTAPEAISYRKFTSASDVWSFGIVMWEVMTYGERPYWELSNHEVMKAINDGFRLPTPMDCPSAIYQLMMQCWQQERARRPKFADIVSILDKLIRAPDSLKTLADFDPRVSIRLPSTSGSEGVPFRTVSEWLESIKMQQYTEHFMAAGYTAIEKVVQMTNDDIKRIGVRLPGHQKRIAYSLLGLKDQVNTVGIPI

[12] = target: Ephrin type-A receptor 2 (Homo sapiens) (UniProt P29317); details: at 10 µM
[13] = target: T5, Ephrin type-A receptor 3 (Homo sapiens) (UniProt P29320); details: at 1 µM
T5 sequence (whole entry): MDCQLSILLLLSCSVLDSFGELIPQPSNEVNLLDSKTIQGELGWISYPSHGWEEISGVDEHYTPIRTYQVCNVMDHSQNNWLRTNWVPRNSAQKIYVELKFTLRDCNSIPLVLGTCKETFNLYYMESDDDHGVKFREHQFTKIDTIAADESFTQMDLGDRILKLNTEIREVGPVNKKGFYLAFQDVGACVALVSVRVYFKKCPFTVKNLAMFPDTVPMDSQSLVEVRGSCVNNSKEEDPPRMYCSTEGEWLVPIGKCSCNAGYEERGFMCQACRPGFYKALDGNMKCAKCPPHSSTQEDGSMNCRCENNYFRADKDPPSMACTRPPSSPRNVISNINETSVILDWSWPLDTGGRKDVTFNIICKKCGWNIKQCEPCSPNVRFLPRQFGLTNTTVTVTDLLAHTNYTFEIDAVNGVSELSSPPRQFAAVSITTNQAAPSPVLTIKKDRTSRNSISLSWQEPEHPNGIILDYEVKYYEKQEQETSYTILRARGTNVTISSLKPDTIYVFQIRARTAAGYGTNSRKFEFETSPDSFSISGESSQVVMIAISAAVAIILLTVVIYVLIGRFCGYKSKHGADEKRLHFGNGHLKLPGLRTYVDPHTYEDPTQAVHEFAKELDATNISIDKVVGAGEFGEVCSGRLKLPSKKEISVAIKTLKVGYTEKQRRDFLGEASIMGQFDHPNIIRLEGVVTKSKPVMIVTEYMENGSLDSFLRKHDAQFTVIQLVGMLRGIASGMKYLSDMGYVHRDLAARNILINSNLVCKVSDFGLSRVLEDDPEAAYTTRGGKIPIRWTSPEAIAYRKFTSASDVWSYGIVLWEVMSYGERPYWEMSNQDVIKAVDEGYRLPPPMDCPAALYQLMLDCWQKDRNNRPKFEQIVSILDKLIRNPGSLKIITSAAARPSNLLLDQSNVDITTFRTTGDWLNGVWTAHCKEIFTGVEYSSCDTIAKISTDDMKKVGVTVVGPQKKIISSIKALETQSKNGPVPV

[14] = target: T2, Discoidin domain-containing receptor 2 (Homo sapiens); details: at 1 µM
[15] = target: T6, Myotonin-protein kinase (Homo sapiens) (UniProt Q09013); details: at 10 µM
T6 sequence (whole entry): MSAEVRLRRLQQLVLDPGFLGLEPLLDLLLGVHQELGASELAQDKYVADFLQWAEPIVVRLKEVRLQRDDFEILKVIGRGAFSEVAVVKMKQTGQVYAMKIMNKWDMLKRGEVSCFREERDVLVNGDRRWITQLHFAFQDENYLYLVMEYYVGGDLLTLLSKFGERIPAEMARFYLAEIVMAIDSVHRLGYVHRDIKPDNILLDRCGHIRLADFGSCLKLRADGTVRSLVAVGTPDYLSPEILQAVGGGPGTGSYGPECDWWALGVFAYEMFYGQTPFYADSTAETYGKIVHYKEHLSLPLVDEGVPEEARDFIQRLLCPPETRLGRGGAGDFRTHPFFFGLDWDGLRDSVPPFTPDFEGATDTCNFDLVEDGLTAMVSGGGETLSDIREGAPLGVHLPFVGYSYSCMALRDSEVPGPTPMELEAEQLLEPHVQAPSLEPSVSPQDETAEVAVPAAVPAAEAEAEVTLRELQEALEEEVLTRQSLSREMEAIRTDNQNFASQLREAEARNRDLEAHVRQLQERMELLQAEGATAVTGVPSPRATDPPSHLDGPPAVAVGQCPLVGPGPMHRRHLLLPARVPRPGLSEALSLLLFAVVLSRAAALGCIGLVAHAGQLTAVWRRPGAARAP

[16] = target: T7, Dual specificity tyrosine-phosphorylation-regulated kinase 2 (Homo sapiens) (UniProt Q92630); details: at 1 µM
T7 sequence (whole entry): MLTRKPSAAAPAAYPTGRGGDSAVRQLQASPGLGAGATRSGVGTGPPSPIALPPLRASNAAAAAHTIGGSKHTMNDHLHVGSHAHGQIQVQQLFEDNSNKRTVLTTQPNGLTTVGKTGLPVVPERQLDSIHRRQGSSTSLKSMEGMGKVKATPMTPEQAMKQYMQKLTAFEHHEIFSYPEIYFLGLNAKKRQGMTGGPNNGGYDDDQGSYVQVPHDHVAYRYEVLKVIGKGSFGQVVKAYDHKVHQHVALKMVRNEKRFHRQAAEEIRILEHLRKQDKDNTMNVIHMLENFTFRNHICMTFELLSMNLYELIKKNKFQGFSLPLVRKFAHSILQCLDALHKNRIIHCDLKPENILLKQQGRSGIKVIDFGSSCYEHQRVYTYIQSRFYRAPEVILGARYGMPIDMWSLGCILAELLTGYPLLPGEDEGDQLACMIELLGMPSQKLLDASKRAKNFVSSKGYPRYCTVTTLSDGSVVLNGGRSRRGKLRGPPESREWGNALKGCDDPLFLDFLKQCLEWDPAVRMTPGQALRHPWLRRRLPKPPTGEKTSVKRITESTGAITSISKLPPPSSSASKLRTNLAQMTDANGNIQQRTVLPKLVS

[17] = target: T7, Dual specificity tyrosine-phosphorylation-regulated kinase 2 (Homo sapiens); details: at 10 µM
[18] = target: T6, Myotonin-protein kinase (Homo sapiens); details: at 1 µM

Death-associated protein kinase 1 (Homo sapiens), sequence (P53355 whole entry, looked up): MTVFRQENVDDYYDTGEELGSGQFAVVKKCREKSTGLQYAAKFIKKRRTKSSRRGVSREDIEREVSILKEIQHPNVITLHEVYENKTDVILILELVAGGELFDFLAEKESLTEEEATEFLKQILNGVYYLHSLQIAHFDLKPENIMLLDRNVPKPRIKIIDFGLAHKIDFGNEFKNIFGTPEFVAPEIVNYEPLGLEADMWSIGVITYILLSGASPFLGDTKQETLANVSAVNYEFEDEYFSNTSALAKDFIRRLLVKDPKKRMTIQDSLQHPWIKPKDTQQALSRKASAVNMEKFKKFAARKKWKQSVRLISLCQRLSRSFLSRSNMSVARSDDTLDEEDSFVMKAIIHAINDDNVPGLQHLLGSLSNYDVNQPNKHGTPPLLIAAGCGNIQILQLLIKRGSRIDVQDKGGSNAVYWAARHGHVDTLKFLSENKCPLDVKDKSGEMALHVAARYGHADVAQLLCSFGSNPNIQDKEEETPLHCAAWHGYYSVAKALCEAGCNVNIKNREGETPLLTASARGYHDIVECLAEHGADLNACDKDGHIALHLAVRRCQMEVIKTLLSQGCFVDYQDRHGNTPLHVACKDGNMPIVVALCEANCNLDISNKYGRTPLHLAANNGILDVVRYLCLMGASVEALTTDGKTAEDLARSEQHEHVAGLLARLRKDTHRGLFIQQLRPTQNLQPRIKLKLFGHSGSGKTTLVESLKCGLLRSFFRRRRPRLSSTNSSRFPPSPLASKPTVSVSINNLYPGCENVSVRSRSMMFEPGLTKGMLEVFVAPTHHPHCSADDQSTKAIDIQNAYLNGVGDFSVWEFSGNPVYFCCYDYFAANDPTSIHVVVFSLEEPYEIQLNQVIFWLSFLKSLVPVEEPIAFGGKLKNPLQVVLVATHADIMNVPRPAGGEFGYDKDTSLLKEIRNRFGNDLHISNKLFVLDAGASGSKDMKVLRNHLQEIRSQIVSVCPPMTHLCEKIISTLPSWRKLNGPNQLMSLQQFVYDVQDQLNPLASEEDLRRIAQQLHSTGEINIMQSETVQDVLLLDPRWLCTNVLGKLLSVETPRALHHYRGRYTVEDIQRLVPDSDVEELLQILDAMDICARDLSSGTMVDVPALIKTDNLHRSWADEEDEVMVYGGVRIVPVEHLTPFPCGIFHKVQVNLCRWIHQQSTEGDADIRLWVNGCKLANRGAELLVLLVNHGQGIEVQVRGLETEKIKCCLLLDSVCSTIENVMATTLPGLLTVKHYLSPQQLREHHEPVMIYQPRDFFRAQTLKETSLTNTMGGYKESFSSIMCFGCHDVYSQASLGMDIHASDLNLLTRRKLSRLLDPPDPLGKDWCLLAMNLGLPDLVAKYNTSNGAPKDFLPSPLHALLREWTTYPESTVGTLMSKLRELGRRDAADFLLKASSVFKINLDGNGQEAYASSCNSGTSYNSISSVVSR
Death-associated protein kinase 2 (Homo sapiens), sequence (Q9UIK4 whole entry, looked up): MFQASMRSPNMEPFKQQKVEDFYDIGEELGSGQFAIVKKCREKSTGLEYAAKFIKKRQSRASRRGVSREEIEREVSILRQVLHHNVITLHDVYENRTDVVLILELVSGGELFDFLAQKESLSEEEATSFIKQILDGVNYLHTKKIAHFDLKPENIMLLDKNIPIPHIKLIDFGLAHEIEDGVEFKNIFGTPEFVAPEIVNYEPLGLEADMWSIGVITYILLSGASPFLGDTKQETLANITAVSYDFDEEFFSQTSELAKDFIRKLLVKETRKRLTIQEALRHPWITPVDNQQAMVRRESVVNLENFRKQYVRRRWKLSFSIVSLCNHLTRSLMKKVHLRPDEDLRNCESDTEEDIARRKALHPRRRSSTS

Structure (SMILES) | residual activity [1] | residual activity [2] | residual activity [3] | residual activity [4] | residual activity [5] | residual activity [6] | residual activity [7] | residual activity [8] | residual activity [9] | residual activity [10] | residual activity [11] | residual activity [12] | residual activity [13] | residual activity [14] | residual activity [15] | residual activity [16] | residual activity [17] | residual activity [18]
NC(=O)Nc1sc(-c2ccc(F)cc2)cc1C(N)=O | 70% | 95% | 64% | 96% | 78% | 40% | 69% | 39% | 9% | 6% | 32% | 4% | 80% | – | – | – | – | –
Cn1sc(=O)n(Cc2ccccc2)c1=O | 80% | 97% | 99% | 100% | 90% | 90% | – | – | 96% | 93% | 93% | 92% | 87% | 78% | 81% | 96% | 82% | –
COc1ccc2c(c1)c(C1=C(c3c[nH]c4ccccc34)C(=O)NC1=O)cn2CCCN(C)C | 76% | 71% | 32% | 54% | 55% | – | – | 27% | 71% | 42% | 104% | 33% | 106% | 111% | 104% | – | – | 103%
COc1cc2nccc(Oc3ccc(NC(=S)NC(=O)c4ccccc4C)cc3)c2cc1OC | 76% | 99% | 99% | 82% | 94% | 11% | 129% | 92% | 46% | 24% | 91% | 55% | 98% | 26% | 141% | – | 91% | 138%
O=c1cc(N2CCOCC2)oc2c1ccc1ccccc12 | 84% | 92% | 80% | 83% | 87% | 105% | 92% | 71% | 91% | 87% | – | 95% | 92% | 106% | – | 97% | 65% | –
NC(=O)c1ccc(-c2nc(-c3ccc4c(c3)OCCO4)c(-c3ccccn3)[nH]2)cc1 | 78% | – | – | – | – | 97% | 89% | – | – | – | – | – | 100% | 98% | 97% | – | – | 93%
